According to PubChem BioAssay (Tox21):
Results filed as inconclusive are left out. The source made the active and inactive calls. Unless noted, calls follow the shape of the full dose curve.

Experiments:
[1] = Nuclear factor erythroid 2-related factor 2/antioxidant responsive element (Nrf2/ARE) small molecule agonists: qHTS cell viability counter screen in human keratinocytes (AID 1919968; active = well fitted curve in the direction sought with a large enough effect in the repeat runs; an effect the other way counts as inactive or inconclusive; also: nearly all actives have a fitted effect of over 55% in size)
Procedure, shortened: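 After a 5 h attachment period, ARE-reporter keratinocytes were dosed with compounds in DMSO and then cultured 23 h at 37 C. Cell viability came from CellTiter-Fluor signal read after a further 1 h.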

[2] = molecular target: Gonadotropin-releasing hormone receptor (Homo sapiens) (UniProt P30968); assay: Human gonadotropin-releasing hormone receptor (GnRHR) small molecule agonists, calcium flux assay in GnRHR-HEK293 cells (AID 1920063); also: nearly all actives have a fitted effect of over 35% in size
Procedure, shortened: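 We seeded human GnRHR-expressing HEK293 cells for 18 hours, loaded them with calcium dye for an hour at 37 C, added test compounds, and recorded fluorescence intensity kinetically for three minutes.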

[3] = molecular target: KiSS-1 receptor (Homo sapiens) (UniProt Q969F8); assay: Human kisspeptin (KISS1R) small molecule agonists, calcium flux assay in KISS1R-HEK293 cells (AID 1920064; active = well fitted curve in the direction sought with a large enough effect in the repeat runs; an effect the other way counts as inactive or inconclusive)
Procedure, shortened: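 Kinetic calcium assay, 1 s sampling over 3 min at Ex/Em 480/540, in HEK293 cells engineered with human KISS1R; compounds delivered in DMSO after 1 h dye loading.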

[4] = G protein-coupled receptor (GPCR) small molecule agonists, calcium flux assay: HEK293 wild type cell line counter screen (AID 1920065)
Procedure, shortened: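 Calcium-sensitive dye, loaded 1 h at 37 C into cells cultured 18 h, reports compound-evoked calcium release as fluorescence (Ex/Em 480/540), measured over 3 min. Agonist mode; 15-point titrations, triplicate.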

[5] = p53 small molecule agonists, cell-based qHTS assay with human liver microsomes: qHTS cell viability counter screen (AID 1963579); also: nearly all actives have a fitted effect of over 45% in size
Procedure, shortened: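 In this multiplexed counter screen, the reporter plates were subsequently treated with CellTiter-Glo so that cell viability, reflected by luminescence, could be recorded for p53RE-bla cells dosed 16 h with compounds under microsomal activation (HLM and NADPH).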

[6] = p53 small molecule agonists, cell-based qHTS assay with rat liver microsomes: qHTS cell viability counter screen (AID 1963580); also: nearly all actives have a fitted effect of over 45% in size
Procedure, shortened: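 p53RE-bla HCT-116 cells (4,000/well) rested 5 h at 37 C, then given Tox21 compounds in DMSO with rat liver microsomes (0.5 mg/mL final) plus NADPH (0.5 mg/mL final) for 16 h at 37 C. Viability read by CellTiter-Glo luminescence after 30 min at room temperature.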

[7] = p53 small molecule agonists, cell-based qHTS assay: qHTS cell viability counter screen (AID 1963581); also: nearly all actives have a fitted effect of over 45% in size
Procedure, shortened: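 Following 5 h attachment, HCT-116 p53RE-bla cells took up compound for 16 h at 37 C; the reporter was read with B/G FRET substrate (2 h RT), and viability then via CellTiter-Glo ATP luminescence.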

[8] = molecular target: 5-hydroxytryptamine receptor 2A (Homo sapiens) (UniProt P28223); assay: 5-hydroxytryptamine receptor 2A (HTR2A) small molecule agonists, cell-based qHTS assay (AID 1963587); also: nearly all actives have a fitted effect of over 30% in size
Procedure, shortened: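 HTR2A-CHO cells, plated 18 h at 37 C/5% CO2, dye-loaded 1 h at 37 C; compounds in DMSO added by pin tool (agonist mode). Intracellular calcium flux read as kinetic fluorescence on FDSS over 2 min at 1 s intervals.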

[9] = molecular target: Muscarinic acetylcholine receptor M1 (Homo sapiens) (UniProt P11229); assay: Cholinergic receptor muscarinic 1 (CHRM1) small molecule antagonists, cell-based qHTS assay (AID 1963588); also: nearly all actives have a fitted effect of over 40% in size
Procedure, shortened: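 CHRM1-CHO calcium-flux assay, antagonist mode. Cells were seeded 18 h, dye-loaded 1 h at 37 C and given compound for 5 min at RT, then acetylcholine was added at 50nM. FDSS fluorescence was read 3 min; 15 concentrations, three runs.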

[10] = molecular target: Muscarinic acetylcholine receptor M1 (Homo sapiens) (UniProt P11229); assay: Cholinergic receptor muscarinic 1 (CHRM1) small molecule agonists, cell-based qHTS assay (AID 1963589); also: nearly all actives have a fitted effect of over 35% in size
Procedure, shortened: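 Measures agonist-induced intracellular calcium rise. Stable human CHRM1 CHO line, 1 h dye load at 37 C, compounds from DMSO, kinetic fluorescence read.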

[11] = cAMP Responsive Elements (CRE) small molecule agonists, cell-based qHTS assay (AID 1963590)
Procedure, shortened: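 A CRE-responsive beta-lactamase reporter in HEK 293T cells was used. Treatment ran 3 h at 37 C; detection used LiveBLAzer B/G FRET substrate for 2 h at room temperature.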

[12] = cAMP Responsive Elements (CRE) small molecule antagonists, cell-based qHTS assay (AID 1963591; active = well fitted inhibition curve with a large enough effect in the signal ratio in the repeat runs, not every such curve was filed as active; the % refers to the signal ratio)
Procedure, shortened: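 HEK293T cells carrying a CRE-driven beta-lactamase reporter receive compound and NKH477 (0.25 uM final) for 3 h. Fluorescence from LiveBLAzer B/G FRET substrate is read after 2 h at room temperature.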

[13] = molecular target: Beta-2 adrenergic receptor (Homo sapiens) (UniProt P07550); assay: Adrenergic beta2 receptor (ADRB2) small molecule antagonists, cell-based qHTS assay (AID 1963592); also: series mostly up to about 92 µM; nearly all actives have a fitted effect of over 50% in size
Procedure, shortened: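 Cells (CHO, stable ADRB2 overexpression) incubated 18-20hr at 37C; compounds added from DMSO; agonist mix (1nM isoproterenol, 100uM IBMX, 25uM Ro-20-1724) added; 0.5hr RT; d2-cAMP and anti-cAMP-cryptate added; 1hr RT; 665/615 nm read.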

[14] = molecular target: Beta-2 adrenergic receptor (Homo sapiens) (UniProt P07550); assay: Adrenergic beta2 receptor (ADRB2) small molecule agonists, cell-based qHTS assay (AID 1963593);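 also: CHO cells stably overexpressing human ADRB2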
Procedure, shortened: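 CHO cells stably over-expressing ADRB2 were plated overnight at 37C, then dosed with compounds plus a stimulation mix containing 100uM IBMX and 25uM Ro-20-1724 for 0.5hr at room temperature. cAMP was measured by HTRF competition, 1hr.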

[15] = molecular target: D(2) dopamine receptor (Homo sapiens) (UniProt P14416); assay: Dopamine D2 receptor (DRD2) small molecule agonists, cell-based qHTS assay (AID 1963594); also: nearly all actives have a fitted effect of over 35% in size
Procedure, shortened: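 HEK293 cells stably expressing DRD2 were cultured 24 h at 37 C, then given Ro20-1724 (0.1 mM final) and compounds for 10 min at room temperature. NKH477 (200nM) was then added for 30 min. cAMP was read by HTRF.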

[16] = molecular target: D(2) dopamine receptor (Homo sapiens) (UniProt P14416); assay: Dopamine D2 receptor (DRD2) small molecule antagonists, cell-based qHTS assay (AID 1963595; active = well fitted inhibition curve with a large enough effect in the signal ratio in the repeat runs, with a control signal flat; the % refers to the signal ratio)
Procedure, shortened: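 HEK293 cells stably expressing DRD2, preincubated with 0.1 mM Ro20-1724 and compounds 10 min, were stimulated with 200 nM NKH477 plus 12 nM quinpirole for 30 min at room temperature; cAMP measured by HTRF (665/620 nm).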

[17] = molecular target: 5-hydroxytryptamine receptor 2A (Homo sapiens) (UniProt P28223); assay: 5-hydroxytryptamine receptor 2A (HTR2A) small molecule antagonists, cell-based qHTS assay (AID 1963586); also: nearly all actives have a fitted effect of over 45% in size
Procedure, shortened: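 Antagonist-mode intracellular calcium assay: DOI (4 nM) added after 5 min compound pre-incubation at room temperature to dye-loaded HTR2A-CHO cells. Fluorescence followed for 3 min, sampled every second.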
% is scaled to controls: 0 for no effect and ±100 for the full control effect.

Sequence of Beta-2 adrenergic receptor (Homo sapiens) (P07550 whole entry, looked up): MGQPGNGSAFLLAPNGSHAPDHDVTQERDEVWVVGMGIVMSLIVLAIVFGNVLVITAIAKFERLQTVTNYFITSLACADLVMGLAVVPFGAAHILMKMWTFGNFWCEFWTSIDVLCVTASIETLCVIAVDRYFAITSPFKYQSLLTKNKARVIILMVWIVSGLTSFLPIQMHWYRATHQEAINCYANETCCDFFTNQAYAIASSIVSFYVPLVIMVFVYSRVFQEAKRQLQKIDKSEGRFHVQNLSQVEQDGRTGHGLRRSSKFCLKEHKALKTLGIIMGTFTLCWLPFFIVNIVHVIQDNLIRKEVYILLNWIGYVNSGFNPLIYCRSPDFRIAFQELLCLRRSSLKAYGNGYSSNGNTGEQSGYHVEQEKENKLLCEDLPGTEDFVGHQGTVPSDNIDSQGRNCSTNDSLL
Sequence of Gonadotropin-releasing hormone receptor (Homo sapiens) (P30968 whole entry, looked up): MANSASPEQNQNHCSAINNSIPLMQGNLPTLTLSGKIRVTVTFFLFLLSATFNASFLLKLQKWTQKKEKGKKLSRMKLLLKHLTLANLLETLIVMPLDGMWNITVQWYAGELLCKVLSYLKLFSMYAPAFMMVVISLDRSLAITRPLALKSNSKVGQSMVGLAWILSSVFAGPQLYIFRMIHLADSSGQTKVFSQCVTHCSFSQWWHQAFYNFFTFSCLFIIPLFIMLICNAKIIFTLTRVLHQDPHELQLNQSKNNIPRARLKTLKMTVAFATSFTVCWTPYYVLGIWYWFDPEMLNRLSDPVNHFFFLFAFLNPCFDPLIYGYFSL
Sequence of D(2) dopamine receptor (Homo sapiens) (P14416 whole entry, looked up): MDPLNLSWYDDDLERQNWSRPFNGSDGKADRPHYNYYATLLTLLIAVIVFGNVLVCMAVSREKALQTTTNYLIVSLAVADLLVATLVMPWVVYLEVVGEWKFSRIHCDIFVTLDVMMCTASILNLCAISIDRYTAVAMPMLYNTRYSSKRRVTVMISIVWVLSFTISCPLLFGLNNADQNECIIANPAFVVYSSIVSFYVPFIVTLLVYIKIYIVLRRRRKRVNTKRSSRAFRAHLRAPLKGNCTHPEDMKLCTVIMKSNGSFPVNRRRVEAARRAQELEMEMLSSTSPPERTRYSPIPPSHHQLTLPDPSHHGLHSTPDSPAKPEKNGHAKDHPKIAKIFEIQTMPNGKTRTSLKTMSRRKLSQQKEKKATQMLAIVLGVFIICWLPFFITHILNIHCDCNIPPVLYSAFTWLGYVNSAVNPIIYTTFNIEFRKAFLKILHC
Sequence of Muscarinic acetylcholine receptor M1 (Homo sapiens) (P11229 whole entry, looked up): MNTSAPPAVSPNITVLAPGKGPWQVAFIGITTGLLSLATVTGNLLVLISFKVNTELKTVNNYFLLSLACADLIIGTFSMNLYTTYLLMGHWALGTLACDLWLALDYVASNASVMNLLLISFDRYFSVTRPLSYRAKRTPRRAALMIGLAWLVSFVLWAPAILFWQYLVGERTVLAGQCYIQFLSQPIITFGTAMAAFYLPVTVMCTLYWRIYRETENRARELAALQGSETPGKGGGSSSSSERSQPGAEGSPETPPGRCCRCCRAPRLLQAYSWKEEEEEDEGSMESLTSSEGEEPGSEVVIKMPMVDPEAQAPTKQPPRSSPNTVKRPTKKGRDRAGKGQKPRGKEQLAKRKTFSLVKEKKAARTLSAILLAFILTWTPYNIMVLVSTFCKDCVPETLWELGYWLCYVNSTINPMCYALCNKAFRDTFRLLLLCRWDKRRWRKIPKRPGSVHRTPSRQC
Sequence of 5-hydroxytryptamine receptor 2A (Homo sapiens) (P28223 whole entry, looked up): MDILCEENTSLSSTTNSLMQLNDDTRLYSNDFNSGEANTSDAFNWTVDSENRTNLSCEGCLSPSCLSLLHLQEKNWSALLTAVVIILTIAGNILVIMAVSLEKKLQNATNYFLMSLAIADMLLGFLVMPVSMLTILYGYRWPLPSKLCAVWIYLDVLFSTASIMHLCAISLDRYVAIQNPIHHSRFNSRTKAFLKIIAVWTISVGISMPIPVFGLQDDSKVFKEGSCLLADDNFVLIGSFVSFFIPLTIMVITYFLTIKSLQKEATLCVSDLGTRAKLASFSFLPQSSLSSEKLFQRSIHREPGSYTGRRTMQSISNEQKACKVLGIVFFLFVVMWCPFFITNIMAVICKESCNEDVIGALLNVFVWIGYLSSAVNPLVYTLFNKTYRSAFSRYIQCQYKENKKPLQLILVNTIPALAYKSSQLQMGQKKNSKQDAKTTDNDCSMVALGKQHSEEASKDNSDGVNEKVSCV
Sequence of KiSS-1 receptor (Homo sapiens) (Q969F8 whole entry, looked up): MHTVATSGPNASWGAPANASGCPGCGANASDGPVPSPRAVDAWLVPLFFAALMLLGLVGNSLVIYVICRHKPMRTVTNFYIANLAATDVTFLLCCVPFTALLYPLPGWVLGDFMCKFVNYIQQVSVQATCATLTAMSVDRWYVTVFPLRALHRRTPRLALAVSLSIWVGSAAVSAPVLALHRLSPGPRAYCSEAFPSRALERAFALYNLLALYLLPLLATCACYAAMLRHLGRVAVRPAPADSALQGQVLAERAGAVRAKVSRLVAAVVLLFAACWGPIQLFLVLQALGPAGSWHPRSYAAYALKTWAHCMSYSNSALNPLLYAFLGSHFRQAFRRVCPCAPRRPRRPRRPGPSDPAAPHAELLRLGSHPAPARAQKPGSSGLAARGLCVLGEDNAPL

O=C(O)c1ccc(S(=O)(=O)O)cc1C(=O)O
inactive: Potency [1] | Potency [2] | Potency [3] | Potency [4] | Potency [5] | Potency [6] | Potency [7] | Potency [8] | Potency [9] | Potency [10] | Potency [11] | Potency [12] | Potency [13] | Potency [14] | Potency [15] | Potency [16]

COC(=O)[C@@H]1CC2=CC(=O)CC[C@]2(C)[C@@]23O[C@@H]2C[C@@]2(C)[C@@H](CC[C@@]24CCC(=O)O4)[C@H]13
inactive: Potency [1] | Potency [2] | Potency [3] | Potency [4] | Potency [5] | Potency [6] | Potency [7] | Potency [8] | Potency [9] | Potency [11] | Potency [12] | Potency [14] | Potency [15] | Potency [16]

C=O
inactive: Potency [1] | Potency [2] | Potency [3] | Potency [4] | Potency [5] | Potency [6] | Potency [7] | Potency [17] | Potency [9] | Potency [10] | Potency [11] | Potency [13] | Potency [16]

COc1cc(NCc2ccc3nc(N)nc(N)c3c2C)cc(OC)c1OC
inactive: Potency [1] | Potency [2] | Potency [3] | Potency [4] | Potency [5] | Potency [6] | Potency [8] | Potency [9] | Potency [10] | Potency [13] | Potency [14] | Potency [15] | Potency [16]

CC(C)O.CC(C)O.CCOC(=O)/C=C(\C)O.CCOC(=O)/C=C(\C)O.[Ti]
inactive: Potency [1] | Potency [2] | Potency [3] | Potency [4] | Potency [5] | Potency [6] | Potency [7] | Potency [17] | Potency [8] | Potency [9] | Potency [10] | Potency [11] | Potency [12] | Potency [13] | Potency [15] | Potency [16]

CC(C)CCCCCCOC(=O)C1CCCCC1C(=O)OCCCCCCC(C)C (centres undefined)
inactive: Potency [1] | Potency [2] | Potency [3] | Potency [4] | Potency [5] | Potency [6] | Potency [17] | Potency [8] | Potency [9] | Potency [10] | Potency [11] | Potency [12] | Potency [13] | Potency [15] | Potency [16]

N[C@@H](CCC(=O)N[C@@H](CS)C(=O)NCC(=O)O)C(=O)O
inactive: activity change, negative = cytotoxicity [1] 3.9% [at 19 µM] | activity change [2] 2.39% [at 11.8 µM, stronger effect = higher value] | activation [3] 0.132% [at 15.8 µM] | activation [4] -1.3% [at 11.8 µM] | activity change, negative = cytotoxicity [5] -1.1% [at 13.5 µM] | activity change, negative = cytotoxicity [7] 13.7% [at 13.5 µM] | activity, negative = inhibition [17] -1.78% [at 12.7 µM] | activation [8] 2.78% [at 15.9 µM] | activity, negative = inhibition [9] 11.9% [at 12.6 µM] | activation [10] -0.288% [at 15.8 µM] | activity change, negative = inhibition [12] -10.5% [at 18.9 µM] | activation [14] 20.3% [at 19 µM] | activation [15] -7.59% [at 19 µM]

CC(C)O
inactive: Potency [1] | Potency [2] | Potency [3] | Potency [4] | Potency [5] | Potency [7] | Potency [17] | Potency [8] | Potency [9] | Potency [10] | Potency [13] | Potency [15] | Potency [16]

CCC(C)(C)OC
inactive: Potency [1] | Potency [2] | Potency [3] | Potency [4] | Potency [5] | Potency [7] | Potency [17] | Potency [8] | Potency [9] | Potency [10] | Potency [11] | Potency [13] | Potency [14] | Potency [15] | Potency [16]

COc1ccc(CCN(C)CCCN2CCc3cc(OC)c(OC)cc3CC2=O)cc1OC
inactive: Potency [1] | Potency [2] | Potency [3] | Potency [4] | Potency [5] | Potency [7] | Potency [17] | Potency [8] | Potency [9] | Potency [10] | Potency [11] | Potency [12] | Potency [13] | Potency [15] | Potency [16]

CCO[C@H](Cc1ccc(OCCc2ccc(OS(C)(=O)=O)cc2)cc1)C(=O)O
inactive: Potency [1] | Potency [2] | Potency [3] | Potency [4] | Potency [5] | Potency [6] | Potency [8] | Potency [10] | Potency [11] | Potency [12] | Potency [13] | Potency [15]

Brc1c2ccccc2c(Br)c2ccccc12
inactive: activity change, negative = cytotoxicity [1] 9.04% [at 8.39 µM] | activity change [2] -0.0865% [at 5.22 µM, stronger effect = higher value] | activation [3] 0.391% [at 6.97 µM] | activation [4] -0.151% [at 5.23 µM] | activity change, negative = cytotoxicity [5] 1.01% [at 5.99 µM] | activity change, negative = cytotoxicity [7] 12.6% [at 5.99 µM] | activity, negative = inhibition [17] 33.2% [at 5.62 µM] | activation [8] 0.903% [at 7.02 µM] | activation [10] -0.0159% [at 6.97 µM] | activation [11] 1.87% [at 8.39 µM] | activity change, negative = inhibition [12] 2.05% [at 8.39 µM] | activation [14] 3.4% [at 8.39 µM] | activation [15] 2.55% [at 8.39 µM] | activity change, negative = inhibition [16] -0.559% [at 8.38 µM]

CCC(Cl)CC(Cl)C(Cl)C(Cl)C(Cl)C(C)Cl (centres undefined)
inactive: activity change, negative = cytotoxicity [1] 2.55% [at 19 µM] | activity change [2] -1.19% [at 11.8 µM, stronger effect = higher value] | activation [3] -1.96% [at 15.8 µM] | activation [4] 0.622% [at 11.8 µM] | activity change, negative = cytotoxicity [5] -1.84% [at 13.5 µM] | activity change, negative = cytotoxicity [6] -14% [at 13.5 µM] | activity change, negative = cytotoxicity [7] -23.5% [at 13.5 µM] | activity, negative = inhibition [17] -18.7% [at 12.7 µM] | activation [8] -1.32% [at 15.9 µM] | activity, negative = inhibition [9] -3.76% [at 12.6 µM] | activation [10] -0.121% [at 15.8 µM] | activity change, negative = inhibition [12] 6.46% [at 18.9 µM] | activity change, negative = inhibition [13] -8.4% [at 19 µM] | activation [15] -1.17% [at 19 µM] | activity change, negative = inhibition [16] -0.674% [at 18.9 µM]

Cc1c(N)cccc1N
inactive: Potency [1] | Potency [2] | Potency [3] | Potency [4] | Potency [5] | Potency [6] | Potency [7] | Potency [17] | Potency [8] | Potency [9] | Potency [10] | Potency [11] | Potency [12] | Potency [15] | Potency [16]
